These results are taken from PubChem BioAssay AID425 (Sanford-Burnham Center for Chemical Genomics, 2006).

“And” between values parts separate entries of the source, which are not always exact repeats. Equal entries are not always repeated. In all, about 110,000 compounds went through this assay and about 190 (0.17%) were called active. Rule as the data show it: active = inhibition above about 50%; inactive = the rest. Shown is part of a subset that was picked to be rich in actives. Potency and affinity values are given separately. A structure can be active in one record and inactive in another.

In this assay the target is Dual specificity protein phosphatase 6 (Rattus norvegicus) (UniProt Q64346). Description: inhibition of rat DUSP6 enzyme activity – biochemical, in vitro, primary screen (AID 425).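 Also: plate controls were vehicle for no effect and reference inhibitor for full effect.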 Particulars: recombinant MKP-3 phosphatase activity, fluorescence; at 20 µM; stronger effect = higher value.
Sequence of Dual specificity protein phosphatase 6 (Rattus norvegicus) (Q64346 whole entry, looked up): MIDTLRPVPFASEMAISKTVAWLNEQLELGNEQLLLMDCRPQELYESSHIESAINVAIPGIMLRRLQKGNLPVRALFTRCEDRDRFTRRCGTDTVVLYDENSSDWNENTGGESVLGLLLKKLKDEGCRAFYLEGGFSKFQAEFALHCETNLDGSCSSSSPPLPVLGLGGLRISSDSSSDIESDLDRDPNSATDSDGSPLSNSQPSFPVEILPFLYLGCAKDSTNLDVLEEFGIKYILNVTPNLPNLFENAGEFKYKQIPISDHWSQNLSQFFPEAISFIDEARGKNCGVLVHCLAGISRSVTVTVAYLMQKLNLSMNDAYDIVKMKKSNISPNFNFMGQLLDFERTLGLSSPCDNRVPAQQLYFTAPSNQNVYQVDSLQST
As to `CCCCCCCC(=O)N/N=C/c1c[nH]c2ccccc12`, the inhibition was 4.3% (inactive).
Take `Cc1nc2c3ccccc3n(CC#N)c(=O)n2n1`: the inhibition is -2.1% (inactive).
As to `CC(C)c1ccc(N2C(=O)NC(=O)/C(=C/c3ccc(I)o3)C2=O)cc1`, the inhibition is 12.4% (inactive).
In the case of `Cc1ccc(NC(=O)C(=O)N/N=C/c2cccs2)cc1` it was 0.5% (inactive).
As to `CC(=O)NN1C(=O)/C(=C\c2ccc(O)c([N+](=O)[O-])c2)SC1=S`, the inhibition was 1.4% (inactive).
With `COC(=O)N(C)c1nc2ccccc2s1`, the inhibition was -5% (inactive).
Under `O=C1c2ccccc2-c2onc3c(Cl)cc(Sc4ccccc4)c1c23` stands 3.9% (inactive); under `CCOc1ccc(C(=O)NCc2ccc3c(c2)OCO3)cc1`, -3% (inactive); under `Cc1cc2c(cc1Br)NC(=O)C2=O`, 1.5% (inactive).
In the case of `O=C1NC(=S)S/C1=C/c1ccccc1OS(=O)(=O)c1ccccc1[N+](=O)[O-]`, the inhibition is 1.4% (inactive).
Under `CCc1ccc(N2C(=O)/C(=C/c3ccc(I)o3)C(=O)NC2=S)cc1` stands 104% (active); under `O=C1/C(=C/c2ccc(O)c(O)c2)SC(=S)N1c1ccc(O)cc1`, 8.5% (inactive).
As to `O=C1N=c2ccccc2=C1c1sc(=Nc2ccccc2)n(-c2ccccc2)c1O`, the inhibition is -2% (inactive).
In the case of `COc1ccc(/C=N/Nc2nnc(-c3ccccc3)c(-c3ccccc3)n2)cc1` it was 0.6% (inactive); in that of `CCOc1ccc(CCNc2nc3c(c(=O)n(C)c(=O)n3C)n2CC)cc1OCC`, -1% (inactive); in that of `COc1ccc2noc3c2c1C(=O)c1ccccc1-3`, 102% (active) and -3.3% (inactive).
In the case of `O=C(Cc1ccccc1)Nc1ccccc1C(=O)N1CCN(Cc2ccccc2)CC1` it was 2.5% (inactive); in that of `O=C1NC(=S)N/C1=C/c1ccc(-c2cc([N+](=O)[O-])ccc2Cl)o1`, 36.3% (inactive).
Turning to `CC1(C)CC(=O)c2nc(NC(=O)CSC(=O)c3ccccc3)sc2C1`, the inhibition was 0.6% (inactive).
Under `CCC(C)NC(=O)/C(=C\c1ccc(OC(C)=O)c(OC)c1)NC(C)=O` (stereo unspecified) stands 97.1% (active); under `Cc1ccccc1OCC(=O)Nc1cccc(NC(=O)c2ccccc2Cl)c1`, -2.5% (inactive); under `O=C(O)C1C2C=CC(O2)C1C(=O)Nc1ccccc1C(F)(F)F` (stereo unspecified), 4.5% (inactive).
Take `O=C(O)c1ccc(Cl)c(-c2ccc(/C=N\Nc3ccc([N+](=O)[O-])cn3)o2)c1`: the inhibition was 8.7% (inactive).
Regarding `Cn1c(/C=C/c2cccnc2)nc2ccccc2c1=O`, the inhibition is -2.3% (inactive).
Under `O=c1/c(=C/c2ccc(-c3ccccc3)o2)sc2nc3ccccc3n12` stands -5.1% (inactive); under `CCn1nc(NC(=O)c2ccncc2)c2cc3cc(C)ccc3nc21`, -13.2% (inactive).
In the case of `O=C1NC(=O)N(c2ccc(Br)cc2)C(=O)/C1=C/c1ccco1` it was 46.2% (inactive); in that of `COC(=O)c1ccccc1OCc1cccc(C)n1`, -5.5% (inactive).
Under `COc1ccc(NC(=O)C2CCC(C)(C(=O)O)C2(C)C)cc1` (stereo unspecified) stands -6.7% (inactive); under `CC(=O)Nc1ccc(NC2=C(Cl)C(=O)c3ccccc3C2=O)cc1`, 3.8% (inactive); under `CN1C(=O)/C(=C2\SC(=S)N(CC(=O)O)C2=O)c2ccccc21`, 2% (inactive).
`O=C1C=C/C(=N\S(=O)(=O)c2ccc(F)cc2)c2ccccc21`: the inhibition was -2% (inactive).
In the case of `CCOC(=O)C1=C(O)CCn2c1nc1ccccc12` it was -0.7% (inactive) and -13.2% (inactive); in that of `Cc1ccccc1-n1c(O)c(C=C2C=CC=N2)c(=O)[nH]c1=S`, 45.4% (inactive).
Under `Cc1nc(=O)c(-c2ccccc2)c(C)n1-c1ccc(O)c(C(=O)O)c1` stands -7.4% (inactive); under `CCOc1ccccc1C=Nc1ccc(C(N)=O)cc1`, -2.2% (inactive); under `CN(C)CCC(=O)c1ccc(O)cc1`, 3.3% (inactive).
Under `O=[N+]([O-])c1ccc(C=Nc2ccc(Cl)c([N+](=O)[O-])c2)s1` stands 67.5% (active); under `Cc1ccc(C)n1-c1ccc(Br)cc1C(=O)O`, 0.2% (inactive); under `CCOc1ccccc1NC(=O)c1c(NC(=O)c2cccc(F)c2)sc2c1CCC(C)C2` (stereo unspecified), 3.6% (inactive).
As for `O=C1C(Nc2ccc(Cl)cc2)=C(N2CCOCC2)C(=O)c2ccccc21`, the inhibition is 2% (inactive).
Turning to `COc1ccc(S(=O)(=O)Nc2cccc([N+](=O)[O-])c2C)cc1`, the inhibition was -0.4% (inactive).
Under `N#Cc1c(N)sc2c1CCN(Cc1ccccc1)C2` stands 14.1% (inactive).
Under `CCC1=NN2C(=N)/C(=C/c3ccc(OCCOc4cccc(OC)c4)cc3)C(=O)N=C2S1` stands -1.7% (inactive); under `COc1ccc(/C=C2/NC(=O)/C(=C/c3ccc(OC)cc3)C2=O)cc1`, 4.5% (inactive); under `Cn1c(/C=C/c2ccc(Br)cc2)nc2ccccc2c1=O`, 0.8% (inactive).
In the case of `COc1cccc(-c2cc(C(=O)NC(C)c3ccccc3)c3ccccc3n2)c1` (stereo unspecified) it was 2.7% (inactive); in that of `Cc1ccc(-c2ccccc2)n1-c1cccc(C(=O)O)c1`, 2.4% (inactive); in that of `Cc1ccc(-c2ccc(C=C3C(=O)N(C)C(=O)N(C)C3=O)o2)cc1[N+](=O)[O-]`, -5.2% (inactive).
As for `O=C1C(N2CCOCC2)=C/C(=N\S(=O)(=O)c2ccc(Cl)cc2)c2ccccc21`, the inhibition was 5.9% (inactive).
In the case of `O=[N+]([O-])c1cccc2c1NC(c1ccccc1F)C1CC=CC21` (stereo unspecified) it was 2.2% (inactive).
In the case of `O=C1NC(=O)N(c2ccc(Cl)cc2)C(=O)/C1=C/c1ccc(I)o1` it was 23.6% (inactive); in that of `COc1cccc(C(=O)NNC(N)=O)c1`, -2.5% (inactive); in that of `O=C1/C(=C\c2cccs2)CC2CC1C/C(=C/c1cccs1)C2=O`, 1.2% (inactive).
In the case of `COc1cc2cc(=O)n(Cc3ccccc3)c(C)c2cc1OC` it was 70.3% (active); in that of `CC1CCN(CCCNC(=O)c2cn(C)c3ccc(S(=O)(=O)N4CCCC4)cc3c2=O)CC1`, -3% (inactive).
In the case of `O=C(NC(Nc1ccc([N+](=O)[O-])cc1)C(Cl)(Cl)Cl)c1cccc(I)c1` (stereo unspecified), the inhibition is 1.1% (inactive).
As to `O=C1c2ccccc2-c2onc3ccc(Sc4ccccc4)c1c23`, the inhibition was 7.7% (inactive).
As for `NC(=O)C1(N2CCCCC2)CCN(CC(=O)Nc2ccc(Oc3ccccc3)cc2)CC1`, the inhibition is -17% (inactive).
In the case of `COC(=O)C(C(=O)OC)C1=C/C(=N/S(=O)(=O)c2ccc(C)cc2)c2ccccc2C1=O` it was 1.7% (inactive); in that of `O=C1/C(=C/c2ccccc2[N+](=O)[O-])SC(=S)N1Cc1ccco1`, 84.3% (active); in that of `CC(=O)Nc1ccc(N=Cc2ccc([N+](=O)[O-])s2)cc1`, 1.2% (inactive).
On to `Cc1ccc(C(=O)Nc2ccccc2C(=O)N2CC(C)OC(C)C2)cc1` (stereo unspecified), for which the inhibition was 1.8% (inactive).
Turning to `CCOc1cccc(=[O+]CC)c2c(C)oc(C)c12`, the inhibition is 96.5% (active).
In the case of `CCC1=NN2C(=N)/C(=C/c3ccc(OC)c(OC)c3)C(=O)N=C2S1` it was -3.5% (inactive); in that of `CCOC(=O)c1c2c(n(C)c1CNC(C)C)C(=O)C(=O)c1ccc(Br)cc1-2`, 117% (active); in that of `CCN(CC)CCCNC(=O)c1cc2nc(-c3ccc([N+](=O)[O-])cc3)cc(C(F)(F)F)n2n1`, 1.9% (inactive).
In the case of `Cc1cc(N2C(=O)NC(=O)/C(=C\c3ccc(N(C)C)o3)C2=O)ccc1Br` it was 2.1% (inactive); in that of `CCc1c(C)nc2c(OC)cccc2c1Cl`, 2.1% (inactive).
As for `O=C1c2ccccc2C(=O)N1/N=C/c1ccc(Cl)c([N+](=O)[O-])c1`, the inhibition was -2.1% (inactive).
Regarding `O=C1NC(=S)S/C1=C\c1ccc(-c2ccc(Cl)c(C(=O)O)c2)o1`, the inhibition was 10.9% (inactive).
In the case of `CN=CC1=C(O)c2ccccc2C1=O` it was -0.6% (inactive); in that of `CN=C(Nc1ccc(F)cc1)SC1CC(=O)N(c2ccccc2F)C1=O` (stereo unspecified), 1.3% (inactive); in that of `COCCn1c(SCC(=O)Nc2cccc(OC)c2)nnc1-c1ccc(Cl)cc1`, -2.5% (inactive).
On to `CC(C)=C1C2CCC1C(C(=O)NCCC1=CCCCC1)C2C(=O)O` (stereo unspecified), for which the inhibition was 1.3% (inactive).
With `CCn1c(=O)cc(SCC(=O)Nc2ccc3c(c2)OCCO3)c2ccccc21`, the inhibition was 2.8% (inactive).
Consider `N#Cc1c(N)nc2c(c1-c1ccc3c(c1)OCO3)CCCCC2`, for which the inhibition was -0.9% (inactive).
As to `Cc1cc(I)c2c(c1)C1C=CCC1C(C(=O)O)N2` (stereo unspecified), the inhibition is 103% (active).
In the case of `Cc1cccc(N=Cc2ccc([N+](=O)[O-])s2)c1` it was 49.9% (inactive).
In the case of `O=C(O)c1ccccc1-c1ccccc1/C=N/O` it was -1.8% (inactive).
With `O=C(O)c1cccc(N2C(=O)c3ccc(Br)cc3C2=O)c1`, the inhibition is 0.9% (inactive).
In the case of `NC(=O)c1ccccc1NC(=O)c1ccc(Cl)cc1[N+](=O)[O-]` it was -1.7% (inactive).
Under `CCc1c(C)c2ccc(OCC(C)=O)c(C)c2oc1=O` stands 5.8% (inactive).
Turning to `O=C1C(=O)c2ccccc2C(O)=C1[N+](=O)[O-]`, the inhibition was 106% (active).
In the case of `CCC(=O)c1ccc(N2CCN(C(=O)c3ccc(F)c(F)c3)CC2)c(F)c1` it was 2% (inactive); in that of `CN(C)C1=C/C(=N/S(=O)(=O)c2ccccc2)c2ccccc2C1=O`, 13.9% (inactive); in that of `COc1ccccc1/C=C1\SC(=S)N(NC(=O)Cc2ccccc2)C1=O`, 2.2% (inactive).
In the case of `O=C(NCC1CCCO1)c1ccc(Cl)cc1` (stereo unspecified) it was -0.2% (inactive).
As for `COc1ccc(/C=N/NC(=O)c2cccc([N+](=O)[O-])c2)cc1Br`, the inhibition is -2.3% (inactive).
Regarding `CCOc1ccc(NCC(=O)N/N=C/c2cc([N+](=O)[O-])ccc2O)cc1`, the inhibition was 5.2% (inactive).
With `CC(=O)Nc1ccc(C(=O)NCc2ccccn2)cc1`, the inhibition is 1.3% (inactive).
In the case of `CC(=O)c1ccc(N2C(=O)c3c(Cl)c(Cl)c(Cl)c(Cl)c3C2=O)cc1` it was 1.4% (inactive).
Under `Cc1ccc(-c2nnc(NC(=O)Nc3ccc(Cl)c(Cl)c3)s2)cc1` stands -1.5% (inactive).
For `O=C1C(=Cc2ccc(I)o2)C(=O)c2ccccc21`, the inhibition is 15.6% (inactive).
Consider `CCN(CC)CC(=O)Nc1c(Br)ccc2c1OCO2`, for which the inhibition is -11.8% (inactive).
Under `CC(C)c1ccc(NC2=NS(=O)(=O)c3cc([N+](=O)[O-])ccc32)cc1` stands 2.8% (inactive).

One may read the inhibition as the drop in the measured response relative to a control, in per cent.
